Screening results (PubChem BioAssay)
Menin-MLL FL inh = displaces fluorescein MLL peptide from human menin; Fluorescence polarization, fluorescein-MLL peptide displacement from menin; FP activity change, % at 61.4 µM; 290,000 tested, under 10 active; active means well fitted curve in the direction sought with a large enough effect in the polarisation, not every such curve was filed as active; inconclusive means small, poorly fitted or top-dose-only effect, or effect the other way, or a change in a side signal; inactive means no such curve, though single readings can be large or run the other way; the % refers to the polarisation; further: % of control where 0% means no effect
p53 reactivator = mutant p53 re-activation in reporter cells; 320,000 compounds, 0.063% hits; H1299 p53-A138V BP100-luciferase reporter, luminescence, 24 h; Potency, µM (highest dose often 92.2 µM), for inactives: at the top dose activity change, positive = activation, most hits filed as activators; active means well fitted activation curve with a large enough effect; inconclusive means small, poorly fitted or top-dose-only effect; inactive means no such curve, though single readings can be large or run the other way; further: potency means the concentration at half of the fitted maximal effect; % of control where 0% means no effect; nearly all actives have a fitted effect of over 45% in size
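p53-null H1299 cells stably carrying temperature-sensitive p53-A138V and a BP100-luciferase reporter were pinned with compounds (4-point, 1:5 series) and held 24 hrs at 37 deg C. Luminescence was read 10 min after detection reagent.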
MLL CXXC-DNA inh = MLL CXXC-DNA interaction inhibition; Q03164; MLL-CXXC / FITC-HOXA9 DNA fluorescence polarization; Potency, µM (titrated, usually from 115 µM), for inactives: at the top dose activity change, negative = inhibition, actives largely listed as inhibitors; 290,000 compounds, 0.037% hits; AID 2662; active means well fitted inhibition curve with a large enough effect in the polarisation, with a control signal flat, not every such curve was filed as active; inconclusive means small, poorly fitted or top-dose-only effect, or effect the other way, or a change in a side signal; inactive means no such curve, though single readings can be large or run the other way; the % refers to the polarisation; further: potency means the concentration at half of the fitted maximal effect
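Purified MLL-CXXC (added from a 7 uM solution) was preincubated 5 min at ambient with pinned compounds in 50 mM Tris-HCl pH 7.5, 50 mM NaCl, 1 mM DTT, 0.05% BSA. Fluorescein-labeled HOX-A9 DNA (50 nM solution) followed, 30 min, then polarization read.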
Menin MLL FP TR = displaces Texas Red mutant MLL peptide from human menin. O00255. AID 1768. 270,000 compounds, 0.23% hits. Potency, µM (titrated, usually from 61.6 µM), for the others: at the highest dose FP activity change, negative = inhibition, actives largely listed as inhibitors. Menin + Texas Red MLL mutant peptide, fluorescence polarization; active means well fitted inhibition curve with a large enough effect in the polarisation, with a control signal flat, not every such curve was filed as active; inconclusive means small, poorly fitted or top-dose-only effect, or effect the other way, or a change in a side signal; inactive means no such curve, though single readings can be large or run the other way; the % refers to the polarisation; further: potency means the concentration at half of the fitted maximal effect; % of control where 0% means no effect
ClpP mod = qHTS Assay for Activators of ClpP; ATP-dependent Clp protease proteolytic subunit (Bacillus subtilis (strain 168)), P80244; purified B. subtilis ClpP, FRET peptide cleavage, 20 min; Potency, µM (doses to about 57.5 µM), without a hit: at the highest dose activity change, negative = active; 340,000 compounds, 1.9% hits; AID 651965, 2013; active means well fitted falling curve with a large enough effect; inconclusive means small, poorly fitted or top-dose-only effect; inactive means no such curve, though single readings can be large or run the other way; further: potency means the concentration at half of the fitted maximal effect; the source files actives as falling curves though it sought activators and does not explain the sign; nearly all actives have a fitted effect of over 65% in size
Target sequence (P80244 whole entry, looked up): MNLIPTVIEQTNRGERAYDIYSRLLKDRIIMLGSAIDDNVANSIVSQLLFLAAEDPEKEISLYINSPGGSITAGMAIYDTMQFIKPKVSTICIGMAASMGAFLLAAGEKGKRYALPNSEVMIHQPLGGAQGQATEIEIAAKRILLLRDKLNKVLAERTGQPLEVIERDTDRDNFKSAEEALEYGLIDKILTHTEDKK
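FRET quenching reversal measured ClpP activation: 10 microg/mL B. subtilis ClpP at pH 8 with the FRET-FV decapeptide, read at 430 nm after 320 nm excitation. The 20-min minus 0-min signal was scaled between DMSO/no-enzyme wells and ADEP (5.8 microM final).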
* marks the source's active call; other numbers are inactive results; ! = not confirmed by another sample. This is one part of a sample in which hits are shown more often than they occur.

What do the screens show for `Cc1c(CCC(C)C)c(=O)n2c([nH]c3ccccc32)c1C#N`?
Menin-MLL FL inh: 2; p53 reactivator: -4%; MLL CXXC-DNA inh: -7%; Menin MLL FP TR: -13%; ClpP mod: 3.2µM*

Results for COc1ccc(-c2cc(=O)n(-c3ccc([N+](=O)[O-])cc3)[nH]2)cc1 ?
Menin-MLL FL inh: 2; p53 reactivator: 26%; MLL CXXC-DNA inh: 0%; Menin MLL FP TR: inconclusive; ClpP mod: 28µM*

Results for COCc1cc(C)n(CC(=O)Nc2ccc(Cl)cc2Cl)c(=O)c1C#N ?
Menin-MLL FL inh: 4; p53 reactivator: -1%; MLL CXXC-DNA inh: 1%; Menin MLL FP TR: -4%; ClpP mod: 25µM*

What do the screens show for `COc1ccccc1/C=C/c1cncc(/C=C/c2ccccc2OC)c1`?
ClpP mod: -7%

Results for CC(C)C(=O)Nc1ccc(NC(=S)NC(=O)c2ccccc2F)cc1 ?
Menin-MLL FL inh: -3; p53 reactivator: 1%; MLL CXXC-DNA inh: 11%; Menin MLL FP TR: inconclusive; ClpP mod: 32µM*

What do the screens show for `CC(C)(C)C(=O)Nc1ccccc1C(=O)OCc1cc(=O)n2ccsc2n1`?
ClpP mod: -6%

Results for COc1ccc(NC(=O)c2ccc(OC(F)F)cc2)cc1Cl ?
Menin-MLL FL inh: 8; p53 reactivator: inconclusive; MLL CXXC-DNA inh: 18%; Menin MLL FP TR: 20%; ClpP mod: 25µM*

Results for CCC1Cc2c(nc(N)c3c(N)nc(N4CCCCC4)c(C#N)c23)O1 (stereo not given) ?
Menin-MLL FL inh: -2; p53 reactivator: 0%; MLL CXXC-DNA inh: -5%; Menin MLL FP TR: 14%

How did COc1ccc(-c2nn3c(-c4ccccc4C)nnc3c3ccccc23)cc1 do in these assays?
ClpP mod: -13%

Results for CN(C)c1ccnc(-n2cccc2/C=N/OCc2ccccc2)c1C#N ?
Menin-MLL FL inh: 7; p53 reactivator: 0%; MLL CXXC-DNA inh: 0%; Menin MLL FP TR: -6%; ClpP mod: 14µM*

What do the screens show for `COc1cccc(C(=O)NC2CC(C)(C)Cc3c2cnn3-c2cccc(F)c2)c1OC` (stereo not given)?
Menin-MLL FL inh: 0; p53 reactivator: 0%; MLL CXXC-DNA inh: -7%; Menin MLL FP TR: -18%; ClpP mod: 14µM*

Results for O=C(C[n+]1cccc(O)c1)Nc1ccc(Br)cc1 ?
Menin-MLL FL inh: -2; p53 reactivator: 1%; MLL CXXC-DNA inh: -8%; Menin MLL FP TR: -6%; ClpP mod: 28µM*

What do the screens show for `COc1ccc(/C=C/C(=O)Nc2ccncc2)cc1OC`?
Menin-MLL FL inh: -4; p53 reactivator: -4%; MLL CXXC-DNA inh: 1%; Menin MLL FP TR: -2%

How did CC(=O)Oc1cc(C)c(OC(C)=O)c2ccccc12 do in these assays?
Menin-MLL FL inh: -3; MLL CXXC-DNA inh: 6%; Menin MLL FP TR: 1%

What do the screens show for `CCCCCC(=O)N1CCN(CCN=CC2=C(O)CC(c3cccs3)CC2=O)CC1` (stereo not given)?
Menin-MLL FL inh: -2; p53 reactivator: 0%; MLL CXXC-DNA inh: -4%; Menin MLL FP TR: 0%; ClpP mod: 32µM*!

What do the screens show for `Cc1ccc(OC(=O)c2ccccc2)cc1C`?
ClpP mod: 28µM*

What do the screens show for `COc1ccc(NC(=O)Cn2c(SCc3ccc(C)cc3)nc3cccnc32)c(OC)c1`?
ClpP mod: 39%

How did CCN(CC)CCCNC(=O)c1ccc2c(c1)NC(=O)C(CS(=O)(=O)Cc1ccc(F)cc1Cl)N2 (stereo not given) do in these assays?
ClpP mod: 3.2µM*

Results for CC(CCc1ccccc1)NC(=O)COC(=O)c1ccccc1Br (stereo not given) ?
Menin-MLL FL inh: -4; p53 reactivator: 6%; MLL CXXC-DNA inh: 6%; Menin MLL FP TR: -14%; ClpP mod: 0%

What do the screens show for `CCN1CCOC(=O)C1CC(=O)Nc1ccc(Br)cc1` (stereo not given)?
ClpP mod: -4%

Results for CC1(C(=O)Nc2ccc3c(c2)OCO3)CCN1Cc1cccc2c1OCO2 (stereo not given) ?
ClpP mod: 0%

What do the screens show for `Cc1cc(C)cc(N(CC(=O)N/N=C/c2ccncc2)S(=O)(=O)c2ccccc2)c1`?
Menin-MLL FL inh: 5; p53 reactivator: -17%; MLL CXXC-DNA inh: 3%; Menin MLL FP TR: -7%; ClpP mod: 6.3µM*

Results for CCOC(=O)c1ccc(-c2ccc(CO)o2)cc1 ?
Menin-MLL FL inh: 2; p53 reactivator: 1%; MLL CXXC-DNA inh: -6%; Menin MLL FP TR: 27%; ClpP mod: 0.71µM*

Results for Clc1nc(Cl)nc(N(c2ccccc2)c2ccccc2)n1 ?
Menin-MLL FL inh: 10; p53 reactivator: -6%; MLL CXXC-DNA inh: -3%; Menin MLL FP TR: -13%; ClpP mod: -2%

What do the screens show for `CCCCc1cc(=O)oc2cc(OCC(=O)N(CC)CC)ccc12`?
Menin-MLL FL inh: -4; p53 reactivator: -2%; MLL CXXC-DNA inh: 19%; Menin MLL FP TR: 2%; ClpP mod: 28µM*

What do the screens show for `Cc1ccc(-n2nc3ccc(NC(=O)/C=C/c4ccco4)cc3n2)cc1`?
Menin-MLL FL inh: 5; p53 reactivator: 16%; MLL CXXC-DNA inh: 3%; Menin MLL FP TR: inconclusive; ClpP mod: 28µM*

Results for CCOc1ccc(N2CC(C(=O)Nc3ccc(OC)c(S(=O)(=O)N4CCCCC4)c3)CC2=O)cc1 (stereo not given) ?
Menin-MLL FL inh: -12; p53 reactivator: 4%; MLL CXXC-DNA inh: -12%; Menin MLL FP TR: -7%; ClpP mod: 28µM*

Results for CC(C)CC1=C/C(=C/c2ccc(-c3ccccc3)o2)C(=O)O1 ?
Menin-MLL FL inh: 24; p53 reactivator: 11%; MLL CXXC-DNA inh: -2%; Menin MLL FP TR: inconclusive; ClpP mod: 25µM*

What do the screens show for `CC1CCN(S(=O)(=O)c2ccc3[nH]cc(C(=O)NCCN4CCOCC4)c(=O)c3c2)CC1`?
Menin-MLL FL inh: 3; p53 reactivator: -2%; MLL CXXC-DNA inh: -5%; Menin MLL FP TR: -18%; ClpP mod: 25µM*

How did Nc1ccccc1C(=O)NCc1ccc(F)cc1 do in these assays?
Menin-MLL FL inh: 6; p53 reactivator: 0%; MLL CXXC-DNA inh: -15%; Menin MLL FP TR: -10%; ClpP mod: 5%
